# Source: PubChem BioAssay
# Several values for one entry are separate records, joined by “and”; a condition that tells them apart may be missing. Equal values may be shown once. Activity calls are given as the source filed them. Unless noted, how the calls were made is not given here.
# Tests used:
# [1] = Cy5 fluorescence interference with SSB-bound oligo, artefact control for HCV NS3 helicase inhibitor project, biochemical, NIH Clinical Collection, E. coli SSB (AID 743268)
# [2] = test system: Hepatitis C virus NS3 helicase; experiment: HCV NS3 helicase inhibitors, primary screen, biochemical, fluorescence polarization, NIH Clinical Collection (AID 743270); conditions: NS3 helicase binding to Cy5-dT15 DNA, stronger effect = higher value, concentration not given here
# [3] = target: Single-stranded DNA-binding protein (Escherichia coli (strain K12)) (UniProt P0AGE0); experiment: E. coli SSB displacement from DNA, counter-screen for HCV NS3 helicase inhibitor project, biochemical, fluorescence polarization, NIH Clinical Collection (AID 743271; in the data active means inhibition above about 28%); conditions: stronger effect = higher value, concentration not given here
# [4] = fluorescence interference in NS3h assay format, artefact control for HCV NS3 helicase inhibitor project, biochemical, NIH Clinical Collection (AID 743272); conditions: fluorescence interference counterscreen, stronger effect = lower value;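 further: HCV NS3 helicase with a Cy5 labelled single stranded DNA probe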
# [5] = kinase inhibitors against Plasmodium liver-stage infection, cell-based, known kinase inhibitor set, luminescence, hepatoma host viability (AID 624392); conditions: Plasmodium liver stage in hepatoma cells, luciferase luminescence, concentration not given here; liver cell % of control: measured here: host liver cell viability; parasite % of control: stronger effect = lower value;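 further: infected cells incubated roughly two days before readout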
# [6] = test system: Hepatitis C virus NS3 helicase; experiment: HCV NS3 helicase inhibitors, primary screen, biochemical, fluorescence polarization, LOPAC1280 library (AID 687035; in the data active means inhibition above about 37%); conditions: Purified HCV NS3 helicase, Cy5-dT15 ssDNA binding fluorescence polarization; stronger effect = higher value; concentration not given here
# [7] = Cy5 fluorescence quenching or enhancement artefacts, artefact control for HCV NS3 helicase inhibitor project, biochemical, LOPAC1280 (AID 687037); conditions: Cy5-DNA-NS3h complex fluorescence interference counterscreen
# [8] = test system: Neuropilin-2 / VEGF-C interaction (human); experiment: inhibitors of NRP2–VEGF-C binding, biochemical, microplate binding format, z-score (AID 743281); conditions: microplate NRP2/VEGF-C binding assay
smiles,measurement,setting,value
CO[C@H]1C=CO[C@@]2(C)Oc3c(C)c(O)c4c(O)c(c(/C=N/N5CCN(C6CCCC6)CC5)c(O)c4c3C2=O)NC(=O)C(C)=CC=C[C@H](C)[C@H](O)[C@@H](C)[C@@H](O)[C@@H](C)[C@H](OC(C)=O)[C@@H]1C,fluorescence ratio,[1],1.02 (inactive)
same,inhibition,[2],-3.56% (inactive)
same,inhibition,[3],9.91% (inactive)
same,fluorescence ratio,[4],1.01 (inactive)
O=C(Nc1cccc(-c2csc(Nc3ccc(Cl)cc3)n2)c1)c1cc([N+](=O)[O-])cc(C(F)(F)F)c1,liver cell % of control,[5],95.1%
same,parasite % of control,[5],192% (inactive)
CC/C(O)=N/S(=O)(=O)c1ccc(-c2c(-c3ccccc3)noc2C)cc1,fluorescence ratio,[1],1.03 (inactive)
same,inhibition,[2],-1.97% (inactive)
same,inhibition,[3],-2.76% (inactive)
same,fluorescence ratio,[4],1.01 (inactive)
COc1cc(NC(=O)c2cnc(N)s2)cc(C(=O)Nc2cccc(C(F)(F)F)c2)c1,liver cell % of control,[5],98.2%
same,parasite % of control,[5],79% (inactive)
CC(=O)Nc1ccc(C(C)C(=O)Nc2ncc(C(C)C)s2)cc1 (stereo unspecified),liver cell % of control,[5],53.4% and 52.2% and 52.5%
same,parasite % of control,[5],136% (inactive) and 128% (inactive) and 133% (inactive)
NS(=O)(=O)c1ccc(-c2ccc(C=C3C(=O)c4ccccc4C3=O)o2)cc1,liver cell % of control,[5],102%
same,parasite % of control,[5],96.4% (inactive)
COCCCC/C(=N/OCCN)c1ccc(C(F)(F)F)cc1,inhibition,[6],-1% (inactive)
same,fluorescence ratio (interference),[7],1 (inactive)
CC(C)C(CO)Nc1nc(NCc2ccc(S(N)(=O)=O)cc2)c2ncn(C(C)C)c2n1 (stereo unspecified),liver cell % of control,[5],95.4%
same,parasite % of control,[5],647% (inactive)
C=CC(=O)Nc1cccc(CN2C(=O)N(c3cc(OC)cc(OC)c3)Cc3cnc(NCCCCN(CC)CC)nc32)c1,liver cell % of control,[5],102%
same,parasite % of control,[5],70.3% (active)
O=C1CN(/N=C\c2ccc(-c3ccc([N+](=O)[O-])cc3)o2)C(=O)N1,inhibition,[6],-3% (inactive)
same,fluorescence ratio (interference),[7],1 (inactive)
C=CCc1cccc(/C=N\NC(=O)CN2CCN(Cc3ccccc3)CC2)c1O,inhibition,[6],1% (inactive)
same,fluorescence ratio (interference),[7],0.9 (inactive)
CS(=O)(=O)Nc1ccc(-c2ccc(C=C3SC(N)=NC3=O)o2)cc1,liver cell % of control,[5],105%
same,parasite % of control,[5],130% (inactive)
CO[C@H]1C=CO[C@@]2(C)Oc3c(C)c(O)c4c(O)c(c5c(c4c3C2=O)NC2(CCN(CC(C)C)CC2)N=5)=NC(=O)/C(C)=C\C=C[C@H](C)[C@H](O)[C@@H](C)[C@@H](O)[C@@H](C)[C@H](OC(C)=O)[C@@H]1C,outcome,[8],inactive
Cc1ccc2nc(CN(CCN(Cc3nc4ccc(C)cc4[nH]3)Cc3nc4ccc(C)cc4[nH]3)Cc3nc4ccc(C)cc4[nH]3)[nH]c2c1,inhibition,[6],0% (inactive)
same,fluorescence ratio (interference),[7],1 (inactive)
CC(=O)N[C@H]1[C@H]([C@H](O)[C@H](O)CO)OC(C(=O)O)=C[C@@H]1O,inhibition,[6],2% (inactive)
same,fluorescence ratio (interference),[7],1 (inactive)
CO/N=C(/C(=O)N[C@@H]1C(=O)N2C(C(=O)O)=C(CSc3nc(=O)c(O)nn3C)CSC12)c1csc(N)n1 (stereo partly specified),inhibition,[6],-2% (inactive)
same,fluorescence ratio (interference),[7],1 (inactive)
CCN1CCN(Cc2ccc(NC(=O)c3cc(NC(=O)c4cncc(-c5ccc(C#N)cc5)c4)cc(OC)c3)cc2C(F)(F)F)CC1,liver cell % of control,[5],77.4%
same,parasite % of control,[5],95.5% (inactive)
CO[C@H]1C=CO[C@@]2(C)Oc3c(C)c(O)c4c(O)c(c5c(c4c3C2=O)=NC2(CCN(CC(C)C)CC2)N=5)NC(=O)C(C)=CC=C[C@H](C)[C@H](O)[C@@H](C)[C@@H](O)[C@@H](C)[C@H](OC(C)=O)[C@@H]1C,fluorescence ratio,[1],0.96 (inactive)
same,inhibition,[2],-2.77% (inactive)
same,inhibition,[3],1.44% (inactive)
same,fluorescence ratio,[4],0.96 (inactive)
CCN1CCN(Cc2ccc(NC(=O)c3ccc(C)c(NC(=O)c4cccc5[nH]ccc45)c3)cc2C(F)(F)F)CC1,liver cell % of control,[5],103%
same,parasite % of control,[5],99.7% (inactive)
O=C(O)COCCN1CCN([C@@H](c2ccccc2)c2ccc(Cl)cc2)CC1,inhibition,[2],-1.98% (inactive)
same,inhibition,[3],-1.64% (inactive)
same,fluorescence ratio,[4],0.95 (inactive)
Nc1ncnc2c1c(I)cn2[C@@H]1C[C@H](N)[C@@H](O)[C@H]1O,inhibition,[6],-1% (inactive)
same,fluorescence ratio (interference),[7],0.9 (inactive)
COc1ccc(-c2cc(C(=O)Nc3cc(OC)cc(C(=O)Nc4cccc(C(F)(F)F)c4)c3)[nH]n2)cc1,liver cell % of control,[5],93.9%
same,parasite % of control,[5],36.9% (inactive)
CN(C)c1nc2c(Br)c(Br)c(Br)c(Br)c2[nH]1,inhibition,[6],1% (inactive)
same,fluorescence ratio (interference),[7],1 (inactive)
NS(=O)(=O)c1ccc(-c2ccc(C=C3C(=O)Nc4ccccc43)o2)cc1,liver cell % of control,[5],99.7%
same,parasite % of control,[5],90.6% (inactive)
CCN1C(=O)CCN(C2CCCC2)c2nc(Nc3ccc(C(=O)NC4CCN(C)CC4)cc3OC)ncc21,liver cell % of control,[5],91.7%
same,parasite % of control,[5],362% (inactive)
